According to PubChem BioAssay AID1159580 (chemical genetic matrix, 2015):
Where “and” joins values, the source holds several entries; their conditions need not be identical. Equal entries are not always repeated. Among all 5,500 compounds or so, about 2,000 (36%) were called active. Roughly 18% stayed inconclusive and do not appear here. Cut-off read from the data, not from the text of the source: active = normalized growth mostly below about 0.91 (no sharp cut-off); inconclusive = no clear call, values can overlap the other calls; inactive = mostly above about 0.92. The list shows a part of the results.

Assay: chemical genetic growth profiling, strain panel (AID 1159580);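 note: tested at 20 µM; growth read once vehicle control cultures reached saturation at 30 °C; 1 = growth at the plate median or of vehicle wells; lower values mean less growth of the strain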
Settings: S. cerevisiae deletion strains, growth OD

Measured: normalized growth

Cc1cc(OC(=O)c2c(C)cc(O)cc2O)cc(O)c1C(=O)O
inactive: locus YAL021C, strain ccr4, active compounds read low 1.02 | locus YAL026C, strain drs2, active compounds read low 0.991 | locus YAL030W, strain snc1, active compounds read low 0.995 | locus YBL061C, strain skt5, active compounds read low 0.973 | locus YBR009C, strain hhf1, active compounds read low 0.991 | locus YBR021W, strain FUR4, active compounds read low 1.01 | locus YBR023C, strain chs3, active compounds read low 0.978 | locus YBR171W, strain sec66, active compounds read low 0.988 | locus YBR229C, strain ROT2, active compounds read low 1.01 | locus YBR231C, strain swc5, active compounds read low 0.992 | locus YBR279W, strain paf1, active compounds read low 0.997 | locus YCL011C, strain gbp2, active compounds read low 0.991 | locus YCL016C, strain dcc1, active compounds read low 0.992 | locus YCL029C, strain bik1, active compounds read low 1 | locus YCL061C, strain MRC1, active compounds read low 0.989 | locus YCL069W, strain vba3, active compounds read low 0.998 | locus YCR088W, strain abp1, active compounds read low 0.997 | locus YDL005C, strain med2, active compounds read low 0.983 | locus YDL035C, strain GPR1, active compounds read low 1 | locus YDL040C, strain nat1, active compounds read low 0.98 | locus YDL074C, strain BRE1, active compounds read low 0.999 | locus YDL101C, strain DUN1, active compounds read low 1.01 | locus YDL134C, strain PPH21, active compounds read low 0.99 | locus YDL185W, strain tfp1, active compounds read low 1 | locus YDL192W, strain arf1, active compounds read low 0.979 | locus YDR001C, strain nth1, active compounds read low 1 | locus YDR069C, strain doa4, active compounds read low 0.966 | locus YDR101C, strain arx1, active compounds read low 0.977 | locus YDR137W, strain rgp1, active compounds read low 0.985 | locus YDR159W, strain sac3, active compounds read low 0.987 | locus YDR162C, strain NBP2, active compounds read low 1.01 | locus YDR195W, strain ref2 0.962 | locus YDR297W, strain sur2, active compounds read low 0.99 | locus YDR318W, strain mcm21, active compounds read low 0.981 | locus YDR334W, strain swr1, active compounds read low 0.987 | locus YDR335W, strain msn5, active compounds read low 1.01 | locus YDR388W, active compounds read low 1.02 | locus YDR392W, strain spt3, active compounds read low 0.991 | locus YDR502C, strain sam2, active compounds read low 0.979 | locus YEL003W, strain gim4, active compounds read low 0.972 | locus YEL037C, strain rad23, active compounds read low 1 | locus YEL061C, strain CIN8 (second series), active compounds read low 0.993 | locus YEL061C, strain CIN8, active compounds read low 1.01 | locus YER015W, strain faa2, active compounds read low 0.986 | locus YER016W, strain bim1, active compounds read low 0.993 | locus YER110C, active compounds read low 1.01 | locus YER111C, strain swi4, active compounds read low 0.974 | locus YER155C, strain BEM2 (second series), active compounds read low 0.966 | locus YER155C, strain BEM2, active compounds read low 1.02 | locus YER167W, strain BCK2, active compounds read low 1.01 | locus YFR010W, strain ubp6, active compounds read low 0.968 | locus YGL078C, strain dbp3, active compounds read low 0.967 | locus YGL086W, strain mad1, active compounds read low 0.972 | locus YGL167C, strain pmr1, active compounds read low 0.972 | locus YGL173C, strain kem1, active compounds read low 0.981 | locus YGL227W, strain vid30, active compounds read low 0.996 | locus YGL240W, strain doc1, active compounds read low 0.957 | locus YGL248W, strain PDE1, active compounds read low 1 | locus YGL253W, strain hxk2, active compounds read low 0.99 | locus YGR135W, strain pre9, active compounds read low 0.973 | locus YGR252W, strain gcn5, active compounds read low 0.935 | locus YHR013C, strain ard1, active compounds read low 0.966 | locus YHR027C, strain rpn1, active compounds read low 1.01 | locus YHR030C, strain SLT2, active compounds read low 0.976 | locus YHR079C, strain IRE1 (second series), active compounds read low 1 | locus YHR079C, strain IRE1, active compounds read low 0.968 | locus YHR094C, strain hxt1, active compounds read low 1.02 | locus YHR129C, strain ARP1, active compounds read low 0.997 | locus YHR142W, strain chs7, active compounds read low 1 | locus YHR200W, strain rpn10, active compounds read low 0.985 | locus YIL066C, strain RNR3, active compounds read low 1.01 | locus YIL073C, strain SPO22, active compounds read low 1.01 | locus YIL125W, strain kgd1, active compounds read low 0.995 | locus YIR030C, strain dcg1, active compounds read low 1 | locus YJL092W, strain hpr5, active compounds read low 0.989 | locus YJL095W, strain BCK1 (second series), active compounds read low 0.986 | locus YJL095W, strain BCK1, active compounds read low 0.991 and 0.996 | locus YJL115W, strain asf1, active compounds read low 0.987 | locus YJL129C, strain trk1, active compounds read low 0.983 | locus YJL134W, strain LCB3, active compounds read low 1.02 | locus YJL154C, strain vps35, active compounds read low 0.993 | locus YJL164C, strain tpk1, active compounds read low 1.02 | locus YJL166W, strain qcr8, active compounds read low 0.987 | locus YJL168C, strain set2, active compounds read low 1 | locus YJL187C, strain SWE1 (second series), active compounds read low 0.993 | locus YJL187C, strain SWE1, active compounds read low 1 | locus YJR043C, strain POL32, active compounds read low 1 | locus YJR066W, strain TOR1, active compounds read low 0.894 | locus YJR075W, strain HOC1, active compounds read low 1.01 | locus YKL009W, strain mrt4, active compounds read low 0.991 | locus YKL068W, active compounds read low 1.02 | locus YKL085W, strain MDH1 (second series), active compounds read low 1 | locus YKL085W, strain MDH1, active compounds read low 1 | locus YKL160W, strain elf1, active compounds read low 1.02 | locus YKL190W, strain CNB1, active compounds read low 1.01 | locus YKR001C, strain vps1, active compounds read low 0.98 | locus YKR026C, strain gcn3, active compounds read low 0.983 | locus YKR091W, strain srl3, active compounds read low 0.992 | locus YLL001W, strain dnm1, active compounds read low 1.01 | locus YLL026W, active compounds read low 0.991 | locus YLL041C, strain sdh2, active compounds read low 0.972 | locus YLR027C, strain aat2, active compounds read low 0.99 | locus YLR039C, strain RIC1, active compounds read low 0.914 | locus YLR058C, strain SHM2, active compounds read low 0.992 | locus YLR102C, strain apc9, active compounds read low 1.01 | locus YLR113W, strain HOG1, active compounds read low 1.01 | locus YLR221C, strain rsa3, active compounds read low 0.979 | locus YLR258W, strain gsy2, active compounds read low 0.992 | locus YLR262C, strain YPT6 (second series), active compounds read low 1.01 | locus YLR262C, strain YPT6, active compounds read low 0.989 | locus YLR268W, strain sec22, active compounds read low 0.983 | locus YLR320W, strain mms22, active compounds read low 0.975 | locus YLR330W, strain CHS5, active compounds read low 1.01 | locus YLR342W, strain FKS1 (second series), active compounds read low 1.01 | locus YLR342W, strain FKS1, active compounds read low 0.991 | locus YLR357W, strain rsc2, active compounds read low 0.984 | locus YLR370C, strain arc18, active compounds read low 0.978 | locus YLR371W, strain rom2, active compounds read low 1 | locus YLR384C, strain iki3, active compounds read low 0.963 | locus YLR418C, strain cdc73, active compounds read low 0.951 | locus YML016C, strain PPZ1, active compounds read low 1.01 | locus YML032C, strain rad52, active compounds read low 0.979 | locus YML120C, strain ndi1, active compounds read low 0.994 | locus YML124C, strain tub3, active compounds read low 1 | locus YMR058W, strain fet3, active compounds read low 0.99 | locus YMR078C, strain ctf18, active compounds read low 1 | locus YMR125W, strain sto1, active compounds read low 0.992 | locus YMR129W, active compounds read low 0.996 | locus YMR205C, strain PFK2, active compounds read low 1.03 | locus YMR223W, strain ubp8, active compounds read low 0.975 | locus YMR231W, strain pep5, active compounds read low 0.955 | locus YMR307W, strain GAS1, active compounds read low 0.988 | locus YNL067W, strain RPL9B, active compounds read low 1 | locus YNL071W, strain lat1, active compounds read low 1.02 | locus YNL153C, strain GIM3, active compounds read low 0.985 | locus YNL183C, strain NPR1, active compounds read low 0.933 | locus YNL209W, strain ssb2, active compounds read low 0.996 | locus YNL233W, strain BNI4, active compounds read low 0.989 | locus YNL248C, strain rpa49, active compounds read low 0.992 | locus YNL250W, strain rad50, active compounds read low 1.03 | locus YNL271C, strain bni1, active compounds read low 1.01 | locus YNL298W, strain CLA4, active compounds read low 0.986 | locus YNL307C, strain MCK1, active compounds read low 1 | locus YNL322C, strain KRE1 (second series), active compounds read low 0.974 | locus YNL322C, strain KRE1, active compounds read low 0.986 | locus YNR049C, strain mso1, active compounds read low 0.975 | locus YNR052C, strain pop2, active compounds read low 0.978 | locus YOL006C, strain TOP1, active compounds read low 1.08 | locus YOL012C, strain htz1 1.01 | locus YOL147C, strain pex11, active compounds read low 1.01 | locus YOR001W, strain rrp6, active compounds read low 0.96 | locus YOR061W, strain CKA2, active compounds read low 1.01 | locus YOR069W, strain VPS5, active compounds read low 1.01 | locus YOR070C, strain gyp1, active compounds read low 1 | locus YOR080W, strain dia2, active compounds read low 0.975 | locus YOR083W, strain WHI5, active compounds read low 1.03 | locus YOR106W, strain vam3, active compounds read low 1.03 | locus YOR136W, strain idh2, active compounds read low 1.01 | locus YOR144C, strain elg1, active compounds read low 1.01 | locus YOR184W, strain ser1, active compounds read low 0.973 | locus YOR231W, strain MKK1, active compounds read low 0.974 | locus YOR265W, strain rbl2, active compounds read low 0.991 | locus YOR270C, strain vph1, active compounds read low 0.99 | locus YOR290C, strain snf2, active compounds read low 0.969 | locus YOR316C, strain cot1, active compounds read low 1.01 | locus YPL051W, strain arl3, active compounds read low 0.993 | locus YPL078C, strain atp4, active compounds read low 1.03 | locus YPL106C, strain sse1, active compounds read low 0.99 | locus YPL240C, strain hsp82, active compounds read low 0.974 | locus YPL241C, strain CIN2, active compounds read low 1.02 | locus YPL256C, strain CLN2, active compounds read low 1.01 | locus YPR119W, strain clb2, active compounds read low 1.01 | locus YPR141C, strain kar3, active compounds read low 1.02 | locus YPR163C, strain tif3, active compounds read low 0.983 | locus YPR167C, strain met16, active compounds read low 0.976 | strain wtn01, active compounds read low 0.978
